In PubChem BioAssay AID651815 (National Center for Advancing Translational Sciences (NCATS), 2012) one finds Potency data, which are given here for 66 compounds.

About 1,100 (52%) of roughly 2,100 compounds were called active. Roughly 29% stayed inconclusive and do not appear here. Calls follow the shape of the dose curve; as a rule, active = well fitted inhibition curve with a large enough effect; inconclusive = small, poorly fitted or top-dose-only effect; inactive = no such curve, though single readings can be large or run the other way. So high a share suggests a set chosen from earlier hits. The list shows a part of the results.
Potency is read from the fitted curve at half-maximal effect.

This assay deals with DNA dC->dU-editing enzyme APOBEC-3F (Homo sapiens) (UniProt Q8IUX4). Nature of the assay: qHTS for inhibitors of Vif-A3F interactions: Cherry picks counterscreen. Also: nearly all actives have a fitted effect of over 65% in size. The note with it: HeLa A3F-eYFP/Vif cells, eYFP fluorescence, 24 h; series mostly up to 46.1 µM. The method, boiled down: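 Rescue of Vif-driven A3F-eYFP degradation read as cellular eYFP fluorescence after 24 h compound exposure (several concentrations) in stable HeLa cells; MG132 (2 mM stock) as positive control.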
DNA dC->dU-editing enzyme APOBEC-3F (Homo sapiens), sequence (Q8IUX4 whole entry, looked up): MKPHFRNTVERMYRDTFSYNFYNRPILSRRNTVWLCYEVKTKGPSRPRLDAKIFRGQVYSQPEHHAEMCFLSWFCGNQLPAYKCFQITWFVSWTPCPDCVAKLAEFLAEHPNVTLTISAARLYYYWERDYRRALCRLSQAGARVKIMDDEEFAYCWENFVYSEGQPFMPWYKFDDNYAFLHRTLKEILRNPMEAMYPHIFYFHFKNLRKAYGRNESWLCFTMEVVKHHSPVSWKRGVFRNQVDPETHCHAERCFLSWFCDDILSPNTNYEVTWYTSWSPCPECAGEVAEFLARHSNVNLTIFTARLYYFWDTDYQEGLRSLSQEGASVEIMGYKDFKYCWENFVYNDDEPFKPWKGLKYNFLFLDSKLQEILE
Consider `Oc1cccc(Nc2nc(O)c(/C=C3\C=Nc4ccccc43)s2)c1`, for which the Potency is 20.6 µM (active). On to `Cc1c(N2C(=O)/C(=C/c3ccc(N(C)C)cc3)N(C)C2=S)c(=O)n(-c2ccccc2)n1C`, for which the Potency was 20.6 µM (active). Regarding `Cc1[nH]c2ccccc2c1/C=C/c1ccnc2ccccc12`, the Potency is 3.26 µM (active).

For `CC(C)=CCn1c2ccc(NC(=O)NCc3ccc(F)cc3)cc2c(=O)n1C`, the Potency is 3.14 µM (active). In the case of `S=C(NCCSCc1ccc(Cl)cc1)Nc1ccccc1` it was “inactive”; in that of `O=C(NCC1CCCO1)c1nn2c(C(F)(F)F)cc(-c3cc(Br)cs3)nc2c1Br` (stereo unspecified), 11.6 µM (active).

As for `Cc1cc(C)cc(NC(=O)Cn2cc(C(=O)C3CCCCC3)c3ccccc32)c1`, the Potency is 16.4 µM (active).

With `CC(=O)Nc1ccc(-c2ccnc3c2CC(C(=O)Nc2cccc(N(C)C)c2)O3)cc1` (stereo unspecified), the Potency is 12.5 µM (active). On to `CCn1c(O)c(/C=N/NC(=O)c2ccncc2)c(=O)n(CC)c1=S`, for which the Potency result was “inactive”. In the case of `Cc1oc(C)c2c(=O)ccc3c(c12)OC(N)=C(C#N)C3c1ccc(F)cc1` (stereo unspecified) it was “inactive”; in that of `CCOC(=O)c1c(Nc2ccc(Cl)cc2)sc(/C=C2\C=Nc3ccccc32)c1O`, 14.6 µM (active); in that of `COc1cc(/C=C2/CCC/C(=C\c3cc(O)c(OC)c(Cl)c3)C2=O)cc(Cl)c1O`, 13 µM (active).

As to `CCC(=Nc1ccccc1O)C1=C(O)CC(c2ccccc2)CC1=O` (stereo unspecified), the Potency result was “inactive”.

Consider `O=C(Nc1nc(-c2ccccn2)cs1)C1CCCC1`, for which the Potency entry was “inactive”. In the case of `COc1ccc(-c2n[nH]c(C)c2-c2ccc(OC)c(OC)c2)c(O)c1` it was 7.9 µM (active); in that of `Cc1cccc(C)c1OCCNC(=O)C(=O)NCc1ccco1`, 2.8 µM (active). In the case of `CC12CC3CC(C)(C1)CC(C(=O)NC(=S)N1CCOCC1)(C3)C2` it was “inactive”; in that of `CCCN1C(=O)/C(=C\C=C2\N(CC)c3ccccc3C2(C)C)SC1=S`, 2.59 µM (active); in that of `CC(=O)c1cccc(-c2ccnc3c2CC(C(=O)NCC2CCOCC2)O3)c1` (stereo unspecified), 4.44 µM (active). Under `O=C(/C=C/c1ccc([N+](=O)[O-])o1)NNC(=O)c1ccc(F)cc1` stands 2.8 µM (active); under `NNC(=O)c1cc2sccc2s1`, “inactive”; under `O=C(CSc1nc2ccccc2s1)c1cc2ccccc2o1`, “inactive”. As to `COc1cc(C(=O)Nc2ccc3c(c2)ncn3C)cc(OC)c1OC`, the Potency is 5.59 µM (active). In the case of `CCOc1ccc(S(=O)(=O)N(CC(=O)N/N=C/c2ccc(-c3ccc([N+](=O)[O-])cc3)o2)c2ccccc2)cc1` it was 3.53 µM (active); in that of `COc1ccc(C(=O)N/N=C/c2cc(Br)ccc2O)cc1OC`, “inactive”; in that of `COc1cc(Cl)c(C)cc1Nc1nc2ccccc2nc1NS(=O)(=O)c1ccccc1`, 1.46 µM (active). Regarding `CNCC(O)Cn1c2c(c3ccccc31)CCCC2` (stereo unspecified), the Potency entry was “inactive”.

Turning to `CCOC(=O)c1c(CN(CC)CC)n(-c2ccccc2)c2ccc(O)cc12`, the Potency entry was “inactive”. Regarding `COc1cccc(Nc2nc(Nc3ccc(Cl)c(C(=O)O)c3)nc(C)c2[N+](=O)[O-])c1`, the Potency result is “inactive”. In the case of `Cc1nc2cc(NC(=O)CSc3nc4c(C)cccc4cc3C#N)ccc2s1`, the Potency is 13 µM (active). With `O=C1OCC2=C1C(c1ccc3c(c1)OCO3)c1cc3c(cc1O2)OCO3` (stereo unspecified), the Potency is 1.25 µM (active). In the case of `Cc1ccc(S(=O)(=O)N2CCN(C(=O)CSC(=S)N3CCCC3)CC2)c(C)c1` it was “inactive”. In the case of `CCCCN(CCC(=O)O)c1ccc(/C=C/c2ccnc3ccccc23)cc1` it was 18.4 µM (active); in that of `COc1ccc2c(C)cc(SCC#N)nc2c1`, 16.4 µM (active). Under `COc1ccc(C(=O)Nc2cccc(/C=C/c3nc4ccccc4c(=O)[nH]3)c2)cc1` stands 15.8 µM (active). For `CCN(CC)C(=O)c1ccc(/C=C/c2c[nH]c3ccccc23)[n+](C)c1`, the Potency is 16.4 µM (active). Consider `CCCn1c(C2CCCN2c2nc(-c3cccc(Br)c3)cs2)nc2ccccc21` (stereo unspecified), for which the Potency entry was “inactive”. As for `Cc1sc(-c2cc3c([nH]c2=O)CC(c2ccccc2)CC3=O)nc1-c1ccc(Cl)cc1` (stereo unspecified), the Potency is 8.2 µM (active).

As for `Cc1ccccc1NCC(=O)N=Nc1c(O)[nH]c2ccc([N+](=O)[O-])cc12`, the Potency entry is “inactive”. Take `COc1cc(SC)ccc1C(=O)N1CCN(c2ccccc2OC)CC1`: the Potency is 3.53 µM (active).

`Cc1coc(NC(=O)CSc2nc(-c3ccncc3)cc(C(F)(F)F)c2C#N)n1`: the Potency was 7.31 µM (active).

`COC(=O)c1sccc1NC(=S)Nc1cc(C)cc(C)c1`: the Potency result was “inactive”. On to `COCCNC(=S)N/N=C/c1ccc(-c2ccc([N+](=O)[O-])cc2)o1`, for which the Potency was 15.8 µM (active). In the case of `COC(=O)c1c(-c2ccccc2Cl)noc1/C=C/N(C)C` it was “inactive”; in that of `CN(C)c1ccc(/C=C/C(=O)c2c(O)c3ccccc3oc2=O)cc1`, 4.11 µM (active); in that of `COc1ccc(Nc2nc3cc(C)ccc3cc2C#N)c(OC)c1`, 1.58 µM (active). Take `O=C(Nc1ccc(Oc2ccc(NC(=O)Nc3ccccc3Cl)cc2)cc1)Nc1ccccc1Cl`: the Potency was 18.4 µM (active).

Turning to `Cc1cc(/C=C/c2ccnc3ccccc23)ccc1N(C)C`, the Potency is 10.3 µM (active).

As to `COc1ccc2nccc(/C=C/c3ccc(N(C)C)cc3)c2c1`, the Potency was 23.1 µM (active).

As to `CC[N+](C)(C)c1ccc(/C=C/c2ccncc2)cc1`, the Potency is 20.6 µM (active).

Consider `COc1ccc(-n2c(O)c(/C=N/NS(=O)(=O)c3cc(C)ccc3C)c3ccccc3c2=O)cc1OC`, for which the Potency is 13 µM (active).

With `CN(C)c1ccc(/C=C2\Oc3ccc(C#Cc4cccc(N)c4)cc3C2=O)cc1`, the Potency is 15.8 µM (active). `COc1ccc(NC(=O)/C(C#N)=C/C=C/c2ccco2)cc1`: the Potency is 6.27 µM (active). In the case of `Cc1ccc2nc3sc(C(=O)N4CCCc5ccccc54)c(N)c3cc2c1` it was 12.5 µM (active); in that of `N#C/C(=C/c1cccs1)c1ccccn1`, 15.8 µM (active); in that of `N#C/C(=C\c1ccc([N+](=O)[O-])o1)c1nc2ccccc2[nH]1`, 8.2 µM (active).

As to `Cc1ccc2nc(-c3ccccn3)c(Nc3ccccc3C)n2c1`, the Potency entry was “inactive”. Under `CC(=Nc1ccccc1)C1=C(O)C(Cc2ccccc2)NC1=O` (stereo unspecified) stands 0.314 µM (active). In the case of `N#CC1=C(N)Oc2cc(N)ccc2C1c1ccc(F)cc1F` (stereo unspecified) it was 20.6 µM (active); in that of `CSCC[C@H](NC(=O)[C@H](Cc1ccccc1)n1c(=O)[nH]c2ccccc2c1=O)C(=O)N1CCC[C@@H]1C(=O)O`, “inactive”. Under `C/C(=N\NC(=S)NC(C)C)c1ccc(C(C)(C)C)cc1` stands “inactive”.

On to `CCCC1=Nc2cc(C(=O)NCc3ccco3)ccc2Sc2ccccc21`, for which the Potency was 1.98 µM (active).

Turning to `CN(C)c1ccc(/C=C2\NC(=S)N(Cc3ccccc3)C2=O)cc1`, the Potency was 2.23 µM (active). With `CN(C)c1ccc(/C=C/c2ccnc3c(N)cccc23)cc1`, the Potency was 18.4 µM (active).

Regarding `CCN1CCc2nc3sc(C(=O)c4ccccc4)c(N)c3cc2C1`, the Potency is 23.1 µM (active). In the case of `O=[N+]([O-])c1ccc(N=Nc2ccc(O)c3ccccc23)cc1` it was “inactive”.
